Values joined by “and” are separate entries in the source; they are usually repeats but may differ in a detail not shown here. Equal values may be shown once. Some of the results follow. Active and inactive are the calls of the source.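 The calls were made as follows, unless noted: active = mean inhibition above 46.68%, the untreated control wells mean plus 3 SD; inactive = the rest.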
Legend:
[1] = target: Nuclear receptor coactivator 3 (Homo sapiens) (UniProt Q9Y6Q9); test: NCOA3 GAL4-fusion reporter inhibition – cell-based, luminescence, quadruplicate, confirmation (AID 588792;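 active = mean inhibition over 43.08%, the solvent-only control mean plus 3 SD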;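 also: 0% = DMSO treated cells and 100% = gossypol at 36 µM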); details: HEK293 GAL4-SRC3 luciferase reporter, at 3.6 µM, active compounds read high
[2] = system: transactivating tegument protein VP16 (Human herpesvirus 1), Gal4-VP16 luciferase reporter; test: repression of VP16-driven luciferase reporter – cell-based, luminescence, high throughput, counter-screen for SRC3 inhibitor project (AID 588794; in the data active = inhibition above about 30%); details: mammalian cells, at 3.6 µM, active compounds read high
[3] = target: Nuclear receptor coactivator 1 (Homo sapiens) (UniProt Q15788); test: NCOA1 GAL4-fusion reporter inhibition – cell-based, luminescence, quadruplicate, confirmation (AID 588820); details: HEK293 GAL4-SRC1 luciferase reporter, at 3.6 µM, active compounds read high;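 also: 0% = DMSO wells and 100% = gossypol 36 µM treated wells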
Nuclear receptor coactivator 1 (Homo sapiens), sequence (Q15788 whole entry, looked up, the tested form may be a part): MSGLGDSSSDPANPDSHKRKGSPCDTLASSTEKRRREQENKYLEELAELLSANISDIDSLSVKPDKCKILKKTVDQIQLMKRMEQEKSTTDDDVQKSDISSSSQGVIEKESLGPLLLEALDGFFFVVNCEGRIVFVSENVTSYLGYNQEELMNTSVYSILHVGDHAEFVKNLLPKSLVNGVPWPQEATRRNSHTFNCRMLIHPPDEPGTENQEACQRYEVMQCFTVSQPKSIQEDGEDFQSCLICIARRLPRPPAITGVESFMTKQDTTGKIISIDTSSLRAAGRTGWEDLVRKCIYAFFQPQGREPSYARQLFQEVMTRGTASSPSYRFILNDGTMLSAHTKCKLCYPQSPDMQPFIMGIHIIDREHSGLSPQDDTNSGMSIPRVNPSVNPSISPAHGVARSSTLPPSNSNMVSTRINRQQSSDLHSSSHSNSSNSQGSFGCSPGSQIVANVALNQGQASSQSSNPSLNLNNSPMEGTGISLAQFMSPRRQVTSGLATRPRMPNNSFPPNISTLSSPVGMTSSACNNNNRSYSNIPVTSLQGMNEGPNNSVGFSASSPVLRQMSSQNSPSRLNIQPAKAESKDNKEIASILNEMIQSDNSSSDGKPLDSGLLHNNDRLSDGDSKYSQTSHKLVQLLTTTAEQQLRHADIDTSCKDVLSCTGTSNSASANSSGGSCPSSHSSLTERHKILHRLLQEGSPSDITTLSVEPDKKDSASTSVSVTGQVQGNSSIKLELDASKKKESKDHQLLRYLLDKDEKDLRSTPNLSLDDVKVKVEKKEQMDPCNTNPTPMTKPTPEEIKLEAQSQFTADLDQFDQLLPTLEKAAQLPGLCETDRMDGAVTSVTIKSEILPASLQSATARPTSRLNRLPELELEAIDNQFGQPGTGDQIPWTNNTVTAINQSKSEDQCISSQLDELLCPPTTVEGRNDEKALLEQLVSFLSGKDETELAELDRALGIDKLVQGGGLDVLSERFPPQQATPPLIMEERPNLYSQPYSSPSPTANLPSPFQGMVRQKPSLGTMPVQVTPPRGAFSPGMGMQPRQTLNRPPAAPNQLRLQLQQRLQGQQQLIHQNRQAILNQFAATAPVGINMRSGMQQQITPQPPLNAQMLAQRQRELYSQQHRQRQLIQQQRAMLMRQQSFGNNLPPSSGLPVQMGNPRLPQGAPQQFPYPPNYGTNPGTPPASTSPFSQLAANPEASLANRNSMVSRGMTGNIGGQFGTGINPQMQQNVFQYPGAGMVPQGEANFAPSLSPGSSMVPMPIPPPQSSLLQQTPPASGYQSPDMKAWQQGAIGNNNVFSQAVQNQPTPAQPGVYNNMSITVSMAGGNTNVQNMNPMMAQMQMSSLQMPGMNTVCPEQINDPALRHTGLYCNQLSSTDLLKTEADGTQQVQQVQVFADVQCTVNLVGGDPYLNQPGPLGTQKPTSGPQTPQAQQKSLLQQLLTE

[4] = repression of VP16-driven luciferase reporter – cell-based, luminescence, high throughput, counter-screen for SRC1 inhibitor project (AID 588824; in the data active = inhibition above about 25%); details: cell-based VP16 transactivation luciferase luminescence; at 3.6 µM; active compounds read high
[5] = target: Photoreceptor-specific nuclear receptor (Homo sapiens) (UniProt Q9Y5X4); test: retest of NR2E3-NCOR disrupting agonists – cell-based, luminescence, CHO-S two-hybrid, confirmation (AID 624378;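 active = average inhibition above a cutoff equal to the mean inhibition of all tested compounds plus one SD, cut at about 70% in these data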;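 also: 0% = DMSO in NR2E3 cells and 100% = DMSO in cells lacking NR2E3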); details: CHO-S mammalian two-hybrid NR2E3-NCOR, luciferase luminescence; at 3.98 µM; active compounds read high
Photoreceptor-specific nuclear receptor (Homo sapiens), sequence (Q9Y5X4 whole entry, looked up): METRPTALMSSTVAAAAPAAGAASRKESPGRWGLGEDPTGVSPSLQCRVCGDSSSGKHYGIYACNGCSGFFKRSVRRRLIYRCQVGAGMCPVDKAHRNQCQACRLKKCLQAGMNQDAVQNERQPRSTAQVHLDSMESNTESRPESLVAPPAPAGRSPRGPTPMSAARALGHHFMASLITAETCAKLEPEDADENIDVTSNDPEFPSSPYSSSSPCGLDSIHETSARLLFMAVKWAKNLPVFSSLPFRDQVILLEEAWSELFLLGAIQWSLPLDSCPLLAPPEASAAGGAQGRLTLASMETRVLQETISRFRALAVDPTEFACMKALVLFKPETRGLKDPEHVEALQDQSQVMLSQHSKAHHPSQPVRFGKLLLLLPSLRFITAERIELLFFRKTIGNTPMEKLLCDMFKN

[6] = nonselective effects on VP16 transactivation – cell-based, luminescence, CHO-S, high throughput, counter-screen for NR2E3 agonist project, confirmation (AID 624379;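 active = mean inhibition above a cutoff equal to the average over all tested compounds plus one standard deviation, cut at about 70% in these data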;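 also: 0% = DMSO with VP16-transfected cells and 100% = DMSO with cells lacking VP16; higher means less reporter light so more repression of VP16 activity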); details: CHO-S GAL4-VP16 luciferase reporter, at 3.98 µM, active compounds read high
[7] = system: transactivating tegument protein VP16 (Human herpesvirus 1); test: compounds suppressing VP16-driven luciferase signal – cell-based, luminescence, single concentration, counter-screen for SRC2 inhibitor project (AID 652007; in the data active = inhibition above about 36%); details: cell-based VP16 transactivation luciferase reporter, at 8.9 µM, active compounds read high
[8] = target: Nuclear receptor coactivator 2 (Homo sapiens) (UniProt Q15596); test: inhibition of GAL4-SRC2 driven luciferase expression – cell-based, luminescence, HEK293, triplicate, confirmation (AID 652008;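 active = mean inhibition above 46.5%, the solvent-only control mean plus 3 SD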;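 also: 0% = DMSO-treated cells and 100% = Gossypol at 36 µM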); details: HEK293 GAL4-SRC2 luciferase reporter, at 8.9 µM, active compounds read high
Nuclear receptor coactivator 2 (Homo sapiens), sequence (Q15596 whole entry, looked up, the tested form may be a part): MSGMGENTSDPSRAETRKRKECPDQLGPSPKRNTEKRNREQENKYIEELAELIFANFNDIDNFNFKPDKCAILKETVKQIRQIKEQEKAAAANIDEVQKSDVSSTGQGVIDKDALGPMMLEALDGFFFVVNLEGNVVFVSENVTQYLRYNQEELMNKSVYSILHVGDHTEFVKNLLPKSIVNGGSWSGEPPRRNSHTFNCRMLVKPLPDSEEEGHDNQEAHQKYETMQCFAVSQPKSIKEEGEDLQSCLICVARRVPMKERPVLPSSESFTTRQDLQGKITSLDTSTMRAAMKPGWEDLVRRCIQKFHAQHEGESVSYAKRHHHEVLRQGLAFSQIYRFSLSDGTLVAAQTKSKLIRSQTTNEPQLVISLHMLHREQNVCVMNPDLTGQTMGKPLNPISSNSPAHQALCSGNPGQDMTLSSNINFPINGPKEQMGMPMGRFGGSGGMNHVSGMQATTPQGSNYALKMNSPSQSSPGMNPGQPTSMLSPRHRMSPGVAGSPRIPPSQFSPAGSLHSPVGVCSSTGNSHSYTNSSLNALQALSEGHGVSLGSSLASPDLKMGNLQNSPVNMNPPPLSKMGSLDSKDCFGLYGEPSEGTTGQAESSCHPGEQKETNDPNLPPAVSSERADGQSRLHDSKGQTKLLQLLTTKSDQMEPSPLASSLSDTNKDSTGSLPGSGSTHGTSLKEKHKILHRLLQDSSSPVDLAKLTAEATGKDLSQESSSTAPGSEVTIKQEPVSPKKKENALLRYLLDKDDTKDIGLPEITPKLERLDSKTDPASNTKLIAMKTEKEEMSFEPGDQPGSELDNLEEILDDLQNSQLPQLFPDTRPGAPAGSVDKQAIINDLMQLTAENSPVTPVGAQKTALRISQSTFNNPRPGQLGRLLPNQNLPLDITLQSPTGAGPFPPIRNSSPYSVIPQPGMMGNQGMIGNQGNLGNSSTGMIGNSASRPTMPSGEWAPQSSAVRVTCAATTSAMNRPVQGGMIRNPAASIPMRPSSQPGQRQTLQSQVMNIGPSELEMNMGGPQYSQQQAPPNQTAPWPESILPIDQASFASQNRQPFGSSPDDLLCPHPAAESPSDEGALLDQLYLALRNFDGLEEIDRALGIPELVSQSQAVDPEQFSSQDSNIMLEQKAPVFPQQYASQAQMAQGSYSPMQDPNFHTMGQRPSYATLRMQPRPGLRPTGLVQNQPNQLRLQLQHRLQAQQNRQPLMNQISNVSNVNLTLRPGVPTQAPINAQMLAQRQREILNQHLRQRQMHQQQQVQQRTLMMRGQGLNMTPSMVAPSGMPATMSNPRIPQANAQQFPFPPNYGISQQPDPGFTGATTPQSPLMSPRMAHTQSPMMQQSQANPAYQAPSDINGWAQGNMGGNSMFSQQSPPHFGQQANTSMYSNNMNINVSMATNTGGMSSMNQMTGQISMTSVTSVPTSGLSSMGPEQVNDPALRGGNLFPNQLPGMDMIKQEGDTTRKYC

[9] = VP16-driven transactivation reporter suppression – cell-based, luminescence, HEK293, counter-screen for COUP-TFII antagonist project (AID 687007; in the data active = inhibition above about 13%); details: HEK293 Gal4-VP16 luciferase reporter, at 8.5 µM, active compounds read high
[10] = target: COUP transcription factor 2 (Homo sapiens) (UniProt P24468); test: retest of COUP-TFII reporter suppressors – cell-based, luciferase reporter, HEK293, triplicate, confirmation (AID 687008;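 active = mean inhibition over three repeats above a set limit taken from the earlier primary screen, cut at about 38% in these data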;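 also: 100% = cells given the luciferase reporter alone without the COUP-TF2 vector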); details: HEK293 NGFI-A luciferase reporter, luminescence; at 8.5 µM; active compounds read high
COUP transcription factor 2 (Homo sapiens), sequence (P24468 whole entry, looked up): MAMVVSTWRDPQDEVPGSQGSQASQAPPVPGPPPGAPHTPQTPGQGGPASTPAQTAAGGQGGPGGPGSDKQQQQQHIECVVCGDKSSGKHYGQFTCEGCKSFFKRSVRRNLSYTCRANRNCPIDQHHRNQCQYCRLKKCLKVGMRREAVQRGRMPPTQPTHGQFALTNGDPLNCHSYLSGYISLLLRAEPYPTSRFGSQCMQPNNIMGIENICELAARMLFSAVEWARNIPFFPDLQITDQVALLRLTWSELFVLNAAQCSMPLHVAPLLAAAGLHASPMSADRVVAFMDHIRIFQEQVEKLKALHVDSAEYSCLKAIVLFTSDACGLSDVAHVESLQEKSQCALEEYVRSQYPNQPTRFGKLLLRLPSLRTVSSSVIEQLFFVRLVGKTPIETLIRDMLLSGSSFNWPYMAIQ

[11] = StAR promoter reporter inhibitors, counter-screen for LRH-1 inverse agonist project, cell-based, luminescence, high throughput (AID 651611; in the data active = inhibition above about 28%); details: StAR promoter luciferase reporter counterscreen, at 3.6 µM, active compounds read high
[12] = target: Nuclear receptor subfamily 5 group A member 2 (Homo sapiens) (UniProt O00482); test: NR5A2 activity suppression in reporter cells – cell-based, luminescence, confirmation (AID 651613; in the data active = inhibition above about 42%;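 also: HEK293T cells co-transfected with LRH-1 and StAR promoter luciferase reporter; 0% = vehicle wells and 100% = parental cells lacking receptor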); details: cell-based LRH-1 luciferase reporter, inverse agonism; at 3.6 µM; active compounds read high
Nuclear receptor subfamily 5 group A member 2 (Homo sapiens), sequence (O00482 whole entry, looked up): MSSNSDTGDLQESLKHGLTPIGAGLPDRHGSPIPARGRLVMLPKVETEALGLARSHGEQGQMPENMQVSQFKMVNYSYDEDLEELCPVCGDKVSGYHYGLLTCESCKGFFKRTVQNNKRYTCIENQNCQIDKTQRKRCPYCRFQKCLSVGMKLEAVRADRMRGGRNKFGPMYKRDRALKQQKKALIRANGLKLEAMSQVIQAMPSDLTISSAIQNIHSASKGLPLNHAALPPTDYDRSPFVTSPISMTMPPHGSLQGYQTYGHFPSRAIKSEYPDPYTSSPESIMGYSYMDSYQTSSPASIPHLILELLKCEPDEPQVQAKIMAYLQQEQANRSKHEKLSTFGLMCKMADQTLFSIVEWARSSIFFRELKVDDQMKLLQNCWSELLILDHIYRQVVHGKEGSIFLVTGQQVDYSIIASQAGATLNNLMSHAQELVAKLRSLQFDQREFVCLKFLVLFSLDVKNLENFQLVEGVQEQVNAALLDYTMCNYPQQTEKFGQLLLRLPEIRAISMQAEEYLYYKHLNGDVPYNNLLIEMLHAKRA

[13] = target: Steroidogenic factor 1 (Homo sapiens) (UniProt Q13285); test: inverse agonism at SF1 nuclear receptor – cell-based, luminescence, high throughput, counter-screen for LRH-1 inverse agonist project (AID 651614; in the data active = inhibition above about 44%;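 also: cells cotransfected with StAR promoter reporter and SF1 expression vector; 0% = vehicle on cells with receptor and 100% = vehicle on cells lacking receptor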); details: cell-based SF1 luciferase reporter, at 3.6 µM, active compounds read high
Steroidogenic factor 1 (Homo sapiens), sequence (Q13285 whole entry, looked up, the tested form may be a part): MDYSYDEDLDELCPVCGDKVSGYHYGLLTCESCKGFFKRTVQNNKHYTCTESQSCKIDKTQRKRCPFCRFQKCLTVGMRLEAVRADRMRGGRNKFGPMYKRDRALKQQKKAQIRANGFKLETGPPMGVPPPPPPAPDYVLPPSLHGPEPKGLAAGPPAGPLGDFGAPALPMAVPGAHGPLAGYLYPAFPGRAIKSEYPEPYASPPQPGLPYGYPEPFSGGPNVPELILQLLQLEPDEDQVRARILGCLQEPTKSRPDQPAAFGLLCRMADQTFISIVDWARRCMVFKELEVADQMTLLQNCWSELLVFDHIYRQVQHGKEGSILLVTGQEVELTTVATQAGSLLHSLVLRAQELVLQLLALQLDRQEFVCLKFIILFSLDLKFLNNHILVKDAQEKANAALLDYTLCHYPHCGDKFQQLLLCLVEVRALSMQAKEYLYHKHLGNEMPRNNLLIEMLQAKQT

[14] = compounds suppressing VP16-driven luciferase signal – cell-based, luminescence, high throughput, counter-screen for LRH-1 inverse agonist project (AID 651615; in the data active = inhibition above about 33%); details: Gal4-VP16 luciferase reporter cells, at 3.6 µM, active compounds read high

Measured: inhibition

Cc1nc2c(o1)C(=O)c1ccccc1C2=Nc1ccccc1
active: [1] 78.5% | [2] 94.3% | [3] 61.8% | [4] 79.1%

COc1ccc(NC(=O)CN(C)C(=O)C2(c3ccccc3)CCCC2)cc1
inactive: [1] 25.3% | [2] 8.28% | [3] 25.3% | [4] 4.02%

CN(Cc1c(C(=O)N/N=C/c2cccc(F)c2)nnn1-c1nonc1N)C1CCCCC1
inactive: [1] -12.4% | [2] 3.59% | [3] 6.95% | [4] -3.15%

CCOc1cc(C(N)=O)cc(Br)c1OC
inactive: [1] 29.6% | [2] 20.8% | [3] 29.3% | [4] 14.2%

Cc1cn([C@@H](CCCCNC(=O)OC(C)(C)C)C(=O)NCCCCCCCCCCC(=O)N2CCN(C(=O)OC(C)(C)C)CC2)nn1
active: [4] 41.8%
inactive: [1] 12.4% | [2] 25.6% | [3] 4.04%

COc1ccc(NC(=O)c2cc([N+](=O)[O-])ccc2O)cc1
active: [2] 35.5% | [4] 29.2%
inactive: [1] 42.1% | [3] -37.7%

COc1cccc2c1C(=N)c1c(O)c3c(c(O)c1C2=O)CC(O)(C(C)=O)CC3OC1CC(N)C(O)C(C)O1 (stereo not given)
inactive: [1] 41.9% | [2] -33.3% | [3] 26.9% | [4] -29.4%

O=C(NCc1cccs1)c1nc2c(nnn2Cc2ccccc2Cl)c(=O)[nH]1
active: [1] 84.2% | [2] 79.5% | [3] 58.5% | [4] 74.7%

CN(c1ncnc(N)c1[N+](=O)[O-])C1CCS(=O)(=O)C1 (stereo not given)
active: [1] 55.2% | [2] 35.7% | [3] 52.7% | [4] 34.1%

CCCCNc1nc2c(c(=O)n(C)c(=O)n2C)n1Cc1cccc(OC)c1
inactive: [1] 11.7% | [2] 25.3% | [3] 16.8%
active: [4] 26.6%

CCCCCCCCCCCCCCCC[n+]1cccc2ccccc21
inactive: [3] 39.9%
active: [1] 44.9% | [2] 69.2% | [4] 76%

O=C(Nc1nc(-c2ccc(S(=O)(=O)N3CCCC3)cc2)cs1)C1COc2ccccc2O1 (stereo not given)
inactive: [1] 7.31% | [2] -0.16% | [3] -8.23% | [4] -2.78%

Cc1cc(C)nc(SCC(=O)Nc2ccnc3ccccc23)n1
inactive: [1] 12.2% | [3] -7.31%
active: [2] 36.5% | [4] 31.7%

CCN(CC)S(=O)(=O)c1ccc(/C=C/C(=O)Nc2ccc(Br)cc2F)cc1
inactive: [1] 21.2% | [3] 16%
active: [2] 40.3% | [4] 41.9%

COc1cc2cncc(Cc3ccc(Cl)cc3)c2cc1OC
active: [2] 40.7% | [3] 56.2% | [4] 39.4%
inactive: [1] 42.2%

Cc1cc(/C=C2/C(=O)NN(c3ccccc3)C2=O)c(C)n1-c1ccc(O)cc1
inactive: [1] -13.6% | [2] -41.7% | [3] -66% | [4] -74.4%

Cc1nc(N2CCC(C(N)=O)CC2)c2c(-c3cccs3)csc2n1
inactive: [1] 38% | [2] 25.8% | [3] 34.9% | [4] 18.9%

COc1ccc(CN(C)C(=O)c2ccc(OCC(=O)Nc3cccc(C(F)(F)F)c3)c(OC)c2)cc1
inactive: [1] 4.69% | [2] 24.7% | [3] 2.4% | [4] 20.5%

N#Cc1c2ccc(O)cc2n2ccccc12
inactive: [1] 41.8% | [2] 21.9% | [3] 42.8% | [4] 11.9%

Cc1ccc(C)c(S(=O)(=O)N2CCN(c3ncnc4sccc34)CC2)c1
active: [1] 63.1% | [2] 59.6% | [3] 57.9% | [4] 56.5% | [5] 93.9% | [6] 82.7% | [8] 53.3% | [9] 20.1% | [10] 49.9%
inactive: [7] 32.8%

C=CCn1c(C)cc(C2=NNC(=NCC)SC2)c1C
active: [1] 87% | [2] 85.3% | [3] 74.7% | [4] 81% | [5] 77.4% | [6] 73% | [11] 82.1% | [12] 75.7% | [13] 79.8% | [14] 75.6% | [7] 81.8% | [8] 93% | [9] 82% | [10] 105%

O=C(Nc1ccon1)c1nc[nH]c1C(=O)NCc1ccccc1
inactive: [1] 35.1% | [3] 27.6%
active: [2] 52.7% | [4] 53.3% | [11] 50.5% | [12] 58.4% | [13] 51% | [14] 68%

Cc1ccc(S(=O)(=O)Nc2ccccc2C(=O)Nc2nc(-c3ccc(F)cc3)cs2)cc1
inactive: [1] 20.7% | [2] 27.8% | [3] 20.1%
active: [4] 37% | [11] 42.1% | [12] 82.7% | [13] 80.3% | [14] 72.4%

C=CS(=O)(=O)N(Cc1ccc(Cl)c(Cl)c1)C[C@@H](O)CO
inactive: [1] 42.6% | [2] 19.1% | [3] 8.46% | [4] 13.3% | [14] 28.3%
active: [11] 55.4% | [12] 50.4% | [13] 58%

O=C(/C=C/c1ccc(O)cc1)c1ccc(NC2=C(N3CCCCC3)C(=O)c3ccccc3C2=O)cc1
inactive: [1] 33.2% | [2] 26.1% | [3] 22.5% | [11] -1.86% | [13] 17.3%
active: [4] 36.1% | [12] 76.3% | [14] 67.4%

COc1ccc(Nc2ncnc3ccc(Br)cc23)c(OC)c1
active: [1] 67.1% | [3] 68.4% | [5] 85.3% | [6] 75.5% | [11] 86% | [12] 47.3% | [13] 79.2% | [14] 30.8% | [8] 93.8%
inactive: [2] 9.75% | [4] 8.18% | [7] 32.4% | [9] 7.13% | [10] 11.9%

Cc1nc2cc(NCc3nc4ccccc4n3Cc3ccccc3)ccc2n1C
inactive: [1] -99.3% | [2] -51.2% | [3] -116% | [4] -72.9% | [11] -136% | [12] -185% | [13] -209% | [14] -111%

CC(C)(C)c1ccc(Oc2ccc(N)cc2)cc1
inactive: [5] 36.9%
active: [1] 68.3% | [2] 61.4% | [3] 52.4% | [4] 57.7% | [6] 71.6% | [11] 71.2% | [12] 88.6% | [13] 78.9% | [14] 60.1% | [7] 90.2% | [8] 95.2% | [9] 91.8% | [10] 101%

Cc1ccsc1C(=O)OCC(=O)c1cc(C)n(CC2CCCO2)c1C (stereo not given)
inactive: [6] 50.3% | [12] 15.3%
active: [1] 73.4% | [2] 65.6% | [3] 49.5% | [4] 44.4% | [5] 70.8% | [11] 66.9% | [13] 61.6% | [14] 39.8% | [7] 59.5% | [8] 85% | [9] 78.4% | [10] 97.7%

COc1ccc(C(=O)Nc2nc3ccccc3s2)c(OC)c1
active: [1] 92.8% | [2] 91.5% | [3] 84.7% | [4] 87.5% | [11] 93.4% | [12] 93.9% | [13] 92.3% | [14] 90.2%

CC(=O)N1CCCc2cc(S(=O)(=O)N3CCCC(C(=O)N4CCN(c5cccc(Cl)c5)CC4)C3)ccc21 (stereo not given)
active: [2] 31.5% | [4] 35.6% | [5] 93% | [10] 60.1%
inactive: [1] 26.4% | [3] 7.87% | [6] 70.2% | [7] 14.8% | [8] 26.6% | [9] 4.48%

Cc1onc(-c2ccccc2)c1C(=O)NC(=S)NNC(=O)c1ccc(O)cc1O
active: [1] 55.7% | [2] 75.7% | [3] 69.8% | [4] 80.5% | [11] 62.8% | [12] 95.8% | [13] 85.6% | [14] 83.5%

CCN1/C(=C/C(C)=C/c2sc3ccccc3[n+]2CC)Sc2ccccc21
active: [1] 80.9% | [2] 84.2% | [3] 58.4% | [4] 81.6% | [11] 77% and 81.8% | [12] 107% and 106% | [13] 89.7% and 93.3% | [14] 88.1% and 89.4%

CCc1ccc(/C=C/c2c[nH]c3ccccc23)[n+](CC)c1
inactive: [1] 29.8% | [3] 24.4%
active: [2] 43.6% | [4] 58% | [11] 39.4% | [12] 87.6% | [13] 74% | [14] 75.8%

COc1ccc(-c2oc3ccc(N4CCOCC4)cc3c2C#CCO)cc1
active: [11] 54.3% | [12] 55.7% | [13] 62% | [14] 53.4%
inactive: [1] 10.8% | [2] 21.3% | [3] -22.7% | [4] 18.5%

COc1ccc(-c2coc3c(C(=O)Nc4cc(OC)c(OC)c(OC)c4)cccc23)c(C)c1
active: [2] 29.8% | [4] 31.8%
inactive: [1] 19.8% | [3] 0.16%

COc1cccc(/C=N/NC(=O)C(=O)Nc2ccccc2OC(F)(F)C(F)F)c1O
active: [2] 38%
inactive: [1] 36.3% | [3] 33.3% | [4] 23.4%

NC(=S)NN=Cc1nccc2c(C(F)(F)F)cccc12
active: [1] 86.8% | [2] 69.7% | [3] 63.9% | [4] 56.4% | [11] 89.7% | [12] 100% | [13] 93.2% | [14] 66.5%

Cc1csc(CNc2ncnc3ccc(-c4ccoc4)cc23)c1
active: [1] 52.7% | [2] 47.6% | [3] 48% | [4] 44.5%

CC(=NNC(=S)N1CCN(C2CCCCCC2)CC1)c1ccccn1
active: [1] 50% | [2] 83.7% | [3] 66.2% | [4] 71% | [11] 81.8% | [12] 98.5% | [13] 85.4% | [14] 65.2%

Reference: PubChem BioAssay
